Test results: PubChem BioAssay (NCI)
About 83,000 compounds went through this panel and 20% of them were active in at least one assay; those are over-represented in the sample as a whole.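 Compound tested at a single concentration for 48 hours in 96-well plates; a percent growth value below 10 was scored as active.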 The source made the active and inactive calls.

Legend:
Assay in all cases: NCI-60 one-dose screen, 48 h (100 = growth as untreated, 0 = no growth, -100 = all killed)
Conditions in all cases: 10 µM unless noted
[1] = test system: SR leukemia
[2] = test system: RPMI-8226 leukemia
[3] = test system: OVCAR-8 ovarian
[4] = test system: OVCAR-5 ovarian
[5] = test system: OVCAR-4 ovarian
[6] = test system: SK-OV-3 ovarian
[7] = test system: IGROV1 ovarian
[8] = test system: OVCAR-3 ovarian
[9] = test system: HS 578T breast
[10] = test system: NCI/ADR-RES ovarian

Measured: growth

Cc1ccc(C(=O)Nc2ccccc2C(=O)N/N=C(\c2ccccc2)c2ccccn2)cc1
inactive: [1] 16.8% | [2] 16% | [3] 19.5% | [4] 43.3% | [7] 24% | [8] 22.5% | [9] 68.3% | [10] 13.3%
active: [5] 9.94% | [6] 8.33%

COc1ccc(-c2nc(N/N=C/c3c[nH]c4ccccc34)nc(N3CCOCC3)c2C#N)cc1
active: [1] -2.03%
inactive: [2] 71.9% | [3] 92.5% | [4] 125% | [5] 105% | [6] 115% | [7] 80.9% | [8] 90.4% | [9] 93.4% | [10] 96.5%

CN1CCN(c2c(F)cc(NC3=C(Cl)C(=O)c4ncccc4C3=O)cc2F)CC1
inactive: [2] 67.1% | [3] 78.1% | [4] 105% | [6] 101% | [7] 57.4% | [9] 97.2% | [10] 89.7%
active: [1] 4.88% | [5] -87.8% | [8] -28%

CCN(CC)CCCC(C)Nc1c2c(nc3ccc(OC)cc13)CCCC2 (stereo not given)
inactive: [1] 93.6% | [2] 100% | [3] 105% | [4] 90.2% | [5] 103% | [6] 119% | [7] 98.1% | [8] 102% | [9] 93.5% | [10] 96.8%

O=C(Nc1cccc(C2=NCCN2)c1)c1ccc(OCCCOc2ccc(C(=O)Nc3cccc(C4=NCCN4)c3)cc2)cc1
inactive: [1] 11.9% | [3] 55% | [4] 24.8% | [5] 13.2% | [6] 31.6% | [9] 35.6% | [10] 104%
active: [2] -3.7% | [7] -40.2% | [8] 5.65%

COc1ccc(C2=C(c3ccccc3)c3ccc(OC(C)=O)cc3OC2(C)C)cc1
inactive: [1] 41.2% | [2] 32% | [3] 125% | [4] 85.3% | [5] 88.2% | [6] 116% | [7] 96.7% | [8] 85.1% | [9] 104% | [10] 77.2%

O=c1[nH]c(=O)[nH]c(=S)[nH]1
inactive: [1] 106% | [2] 106% | [3] 101% | [4] 102% | [5] 109% | [6] 111% | [7] 102% | [8] 119% | [9] 99.3% | [10] 105%

C=C1C(=O)O[C@H]2[C@H]1CC/C(CNC(=O)/C=C/c1ccc(Br)cc1)=C\CC[C@@]1(C)O[C@@H]21
active: [1] 0.986% | [2] -33.7% | [3] 2.52% | [4] -51.4% | [7] -27.9% | [8] -91.4% | [9] -7.13%
inactive: [5] 44.7% | [6] 46.6% | [10] 38.5%

COc1ccc(C2=NN(C(C)=O)C(c3cn(Cc4ccc(Cl)cc4)c4ccccc34)C2)cc1 (stereo not given)
inactive: [1] 66.2% | [2] 50% | [3] 78.3% | [4] 79.6% | [5] 70.1% | [6] 90.1% | [7] 77.5% | [8] 78.1% | [9] 75.9% | [10] 75%

CN1CCN(c2ccc3nc(-c4cc(C(C)(C)C)c(O)c(C(C)(C)C)c4)[nH]c3c2)CC1
inactive: [3] 94.1% | [4] 91.6% | [5] 75.9% | [6] 83.9% | [7] 88% | [8] 74.4% | [9] 71.9% | [10] 86.8%
active: [1] -14.5% | [2] -24.2%

CCCCCN1C=C/C(=C\C(=O)N(C)c2cccc3ccccc23)c2ccccc21
inactive: [1] 81.5% | [2] 78.5% | [3] 98.4% | [4] 109% | [5] 86.5% | [6] 99.6% | [7] 93.7% | [8] 96.9% | [9] 99.9% | [10] 106%

CC(=O)c1c(C)[nH]c(-c2nc3ccc(N4CCN(C)CC4)cc3[nH]2)c1-c1ccccc1
active: [2] 3.67% | [9] 9.13%
inactive: [1] 28.4% | [3] 45.6% | [4] 34.8% | [5] 33.4% | [6] 20.5% | [7] 23.8% | [8] 28.8% | [10] 36.3%

CCOc1cc(CNc2ccc(N3CCOCC3)c(C(=O)O)c2)ccc1OC
inactive: [1] 94.2% | [2] 100% | [3] 95.2% | [4] 102% | [5] 102% | [6] 120% | [7] 103% | [8] 105% | [9] 95.6% | [10] 102%

CCNC(=O)c1[nH]cc(-c2ccc(OC)cc2)c1-c1cc(OC)c(OC)c(OC)c1
active: [8] 2.53%
inactive: [1] 19.5% | [2] 38% | [3] 66.3% | [4] 74.6% | [5] 45.7% | [6] 57.7% | [7] 47.4% | [9] 45.3% | [10] 19.8%

CCc1c(Nc2ccc(C)cc2)[nH]c(N)nc1=S
inactive: [1] 94.4% | [2] 115% | [3] 101% | [4] 98.9% | [5] 107% | [6] 111% | [7] 104% | [8] 119% | [9] 94.8% | [10] 105%

COc1ccc(NC(=O)c2sc3nc(C)c(C(=O)c4ccc(OC)cc4)cc3c2N)cc1
active: [1] 7.62%
inactive: [2] 41.3% | [3] 62.1% | [4] 72.6% | [5] 61.7% | [6] 42.7% | [7] 50.2% | [8] 25% | [9] 40.4% | [10] 48.9%

CCCCCCCCN1C(=O)/C(=c2\sc3n(c2=O)C2C(NN=3)N(CC)C(=O)N2CC)c2ccccc21 (stereo not given)
inactive: [1] 77.5% | [2] 105% | [3] 85.7% | [4] 81.6% | [5] 94.2% | [6] 90.6% | [7] 86.5% | [8] 98.6% | [9] 40.4% | [10] 82.2%

[2H]C1([2H])NC([2H])([2H])C([2H])([2H])N(c2ccc(Nc3ncc4cc(C(=O)N(C)C)n(C5CCCC5)c4n3)nc2)C1([2H])[2H]
inactive: [1] 39.8% | [2] 34.8% | [3] 85.2% | [4] 39.8% | [5] 92.7% | [6] 58.3% | [7] 73.4% | [8] 107% | [9] 71.2% | [10] 104%

COc1cc(C2NC(c3cc(OC)c(OC)c(OC)c3)C(C#N)(C#N)C2(C#N)C#N)cc(OC)c1OC (stereo not given)
inactive: [1] 118% | [2] 102% | [3] 106% | [4] 96.4% | [5] 100% | [6] 102% | [7] 106% | [8] 110% | [9] 89.2% | [10] 97.8%

C=CCn1c(SCC(=O)Nc2ccc(C(=O)/C=C/c3cc(OC)c(OC)c(OC)c3)cc2)nnc1-c1cc(-c2ccc(S(C)(=O)=O)cc2)nc2ccccc12
inactive: [1] 13.9% | [3] 68.6% | [4] 112% | [5] 94.5% | [6] 127% | [7] 72.8% | [8] 85.9% | [9] 95.3% | [10] 91.3%
active: [2] -5.82%

CCCc1cc2c(cc1Br)OCO2
inactive: [1] 111% | [2] 113% | [3] 96.1% | [4] 96.5% | [5] 114% | [6] 103% | [7] 111% | [8] 113% | [9] 99.8% | [10] 98.5%

O=C(Nc1nc(-c2ccc(Br)cc2)cs1)c1cc(-c2ccc(Br)cc2)nc2ccc(Cl)cc12
inactive: [1] 70.4% | [2] 85% | [3] 88.1% | [4] 104% | [5] 82.5% | [6] 78.2% | [7] 60.5% | [8] 86.9% | [9] 95.2% | [10] 89.7%

C#CCNC(=O)[C@H](Cc1ccccc1)NC(=O)[C@]12CC[C@@H](C(=C)C)[C@@H]1[C@H]1CC[C@@H]3[C@@]4(C)Cc5c([nH]c6ccccc56)C(C)(C)[C@@H]4CC[C@@]3(C)[C@]1(C)CC2
inactive: [1] 88.5% | [2] 82.9% | [3] 96.5% | [4] 95.8% | [5] 108% | [6] 95.4% | [7] 110% | [8] 96.5% | [9] 113% | [10] 97.2%

CCCCCCCCOC(=O)c1ccc(O)c(OC)c1
inactive: [1] 85.3% | [2] 89.2% | [3] 96.3% | [4] 107% | [5] 78.2% | [6] 103% | [7] 59.8% | [8] 101% | [9] 97.8% | [10] 96%

CCC(C)C(N)C(=O)NNc1n[nH]c(=S)n1N (stereo not given)
inactive: [1] 99.7% | [2] 99.9% | [3] 97.8% | [4] 99.2% | [5] 102% | [6] 99.3% | [7] 105% | [8] 107% | [9] 91.6% | [10] 102%

C[C@H]1[C@H](C)CC[C@]2(CO)CC[C@]3(C)C(=CC[C@@H]4[C@@]5(C)Cc6c([nH]c7ccccc67)C(C)(C)[C@@H]5CC[C@]43C)[C@H]12
inactive: [1] 75.8% | [2] 83.7% | [3] 77% | [4] 116% | [5] 89.8% | [6] 96.9% | [7] 88.8% | [8] 87.4% | [9] 74.6% | [10] 90.6%
